Data as given in PubChem BioAssay (Tox21).
Values joined by “and” are separate entries in the source; they are usually repeats but may differ in a detail not shown here. Equal values may be shown once. Inconclusive results are not listed. A call without a number means that no potency is given here. More than one record can exist for a structure, and the calls need not agree. Active and inactive are the calls of the source. Calls follow the shape of the dose curve; as a rule, active = well fitted curve in the direction sought with a large enough effect in the repeat runs; inconclusive = weak or mixed curves; inactive = no such curve, though single readings can be large; an effect the other way counts as inactive or inconclusive.
Potency is read from the fitted curve at half-maximal effect.

Test: Caspase-3/7 induction in CHO-K1 cells by small molecules, qHTS cell viability counter screen (AID 1346979); also: nearly all actives have a fitted effect of over 35% in size
Conditions: CellTiter-Fluor fluorescence, 17 h; series mostly up to 92.4 µM; activity change, negative = cytotoxicity: at the top concentration
Method in brief: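 To flag cytotoxic compounds, treated CHO-K1 wild-type cells were given CellTiter-Fluor at 16hr and read fluorescently after 1hr at 37C; the caspase-3/7 luminescence was measured in these same wells.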
With `CN(C)c1cccc(O)c1` the Potency was “inactive”.
With `CS(=O)(=O)Nc1ccc([N+](=O)[O-])cc1Oc1ccccc1` the Potency was 54.5 µM (active).
In the case of `CCCCCCCCC`, the Potency is reported as “inactive”.
With `OC1CCCC1` the Potency was “inactive”.
With `NS(=O)(=O)c1cc2c(cc1Cl)NC=NS2(=O)=O` the Potency was “inactive”.
With `Nc1c(S(=O)(=O)O)cc(Br)c2c1C(=O)c1ccccc1C2=O` the Potency was 48.6 µM (active).
For `OCCOCCOCCOCCO`, the Potency was “inactive”.
In the case of `CC(C)(N=C=O)c1cccc(C(C)(C)N=C=O)c1`, the Potency is reported as “inactive”.
For `CCC(C)C=O` (stereo unspecified), the Potency was “inactive”.
In the case of `CCOC(=O)/C=C\C(=O)OCC`, the Potency is reported as “inactive”.
For `C=C(C)C(=O)OCCC[Si](OC)(OC)OC`, the Potency was “inactive”.
With `CC(C)(C)C1CCC(O)CC1` (stereo unspecified) the Potency was “inactive”.
In the case of `ClC1=C(Cl)C(Cl)(Cl)C(Cl)=C1Cl`, the “activity change, negative = cytotoxicity” value is reported as 7.32% (inactive).
With `Cc1cc(=O)[nH]c(C(C)C)n1` the Potency was “inactive”.
For `CCCCCC/C=C/CCCCCCCC(=O)O`, the Potency was “inactive”.
In the case of `Cc1ccc(N)c(S(=O)(=O)O)c1`, the Potency is reported as “inactive”.
In the case of `CC1Cc2ccccc2N1NC(=O)c1ccc(Cl)c(S(N)(=O)=O)c1` (stereo unspecified), the Potency is reported as “inactive”.
In the case of `CC1(C)CC(N=C=O)CC(C)(CN=C=O)C1` (stereo unspecified), the Potency is reported as “inactive”.
For `CC(C)Cc1ccccc1`, the Potency was “inactive”.
With `Cc1ccc(C)c(C)c1` the Potency was “inactive”.
For `CCCCCCC(C)(C)S`, the Potency was “inactive”.
With `Oc1ccc(OCc2ccccc2)cc1` the “activity change, negative = cytotoxicity” value was 11% [at 42.5 µM] (inactive).
For `O=S(=O)(O)c1cc(S(=O)(=O)O)c2c(N=Nc3ccccc3)c(O)ccc2c1`, the Potency was 54.7 µM (active) and 34.4 µM (active).
For `O=C1O[C@H](CO)[C@@H](O)[C@H](O)[C@H]1O`, the Potency was “inactive”.
For `C[C@@H]1O[C@@H](OC[C@H]2O[C@@H](Oc3c(-c4ccc(O)c(O)c4)oc4cc(O)cc(O)c4c3=O)[C@H](O)[C@@H](O)[C@@H]2O)[C@H](O)[C@H](O)[C@H]1O`, the “activity change, negative = cytotoxicity” value was -9.66% [at 42.5 µM] (inactive).
With `O=S(=O)(O)CCS` the Potency was “inactive”.
With `O=C(Oc1ccccc1)c1ccc(O)cc1` the “activity change, negative = cytotoxicity” value was -0.805% (inactive).
For `CC1=CC[C@H]2C[C@@H]1C2(C)C`, the “activity change, negative = cytotoxicity” value was 2.44% (inactive).
In the case of `O=[N+]([O-])c1cccc(Cl)c1`, the Potency is reported as “inactive”.
In the case of `O=C(O)c1cc(-c2ccccc2)nc2ccccc12`, the “activity change, negative = cytotoxicity” value is reported as 4.31% [at 42.5 µM] (inactive).
For `C=C(C)C(=O)OCCCCCCCCCCCC`, the Potency was “inactive”.
For `CNC[C@H](O)[C@@H](O)[C@H](O)[C@H](O)CO`, the Potency was “inactive”.
With `CCCCCCCCCC(=O)O` the Potency was “inactive”.
With `CCCCC(CC)COC(C)=O` (stereo unspecified) the Potency was “inactive”.
With `O=[N+]([O-])C(CO)(CO)CO` the Potency was 1.7 µM (active) and inactive.
For `CC1=C(/C=C/C(C)=C/C=C/C(C)=C/CO)C(C)(C)CCC1`, the Potency was 69.4 µM (active).
In the case of `C=C(C#N)C(=O)OCC`, the Potency is reported as “inactive and 61.1 µM (active)”.
For `CC(C)(CO)COC(=O)C(C)(C)CO`, the Potency was “inactive”.

Test: Caspase-3/7 induction in CHO-K1 cells by small molecules, qHTS assay (AID 1346980); also: nearly all actives have a fitted effect of over 15% in size
Conditions: CHO-K1 caspase-3/7 induction, Caspase-Glo luminescence, 17 h; series mostly up to 92.4 µM; caspase-3/7 activation: at the top concentration
Method in brief: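 Wild-type CHO-K1 cells exposed to compounds for 17hr at 37 C, 5% CO2. Caspase-3/7 activity then measured by Caspase-Glo 3/7 luminescence after 30min at room temperature.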
With `CN(C)c1cccc(O)c1` the Potency was “inactive”.
For `CS(=O)(=O)Nc1ccc([N+](=O)[O-])cc1Oc1ccccc1`, the Potency was “inactive”.
With `CCCCCCCCC` the Potency was “inactive”.
In the case of `OC1CCCC1`, the Potency is reported as “inactive”.
With `NS(=O)(=O)c1cc2c(cc1Cl)NC=NS2(=O)=O` the Potency was “inactive”.
With `Nc1c(S(=O)(=O)O)cc(Br)c2c1C(=O)c1ccccc1C2=O` the Potency was “inactive”.
With `OCCOCCOCCOCCO` the Potency was “inactive”.
In the case of `CC(C)(N=C=O)c1cccc(C(C)(C)N=C=O)c1`, the Potency is reported as “inactive”.
In the case of `CCC(C)C=O` (stereo unspecified), the Potency is reported as “inactive”.
With `CCOC(=O)/C=C\C(=O)OCC` the Potency was “inactive”.
For `C=C(C)C(=O)OCCC[Si](OC)(OC)OC`, the Potency was “inactive”.
For `CC(C)(C)C1CCC(O)CC1` (stereo unspecified), the Potency was “inactive”.
In the case of `ClC1=C(Cl)C(Cl)(Cl)C(Cl)=C1Cl`, the Potency is reported as “inactive and 68.6 µM (active)”.
In the case of `Cc1cc(=O)[nH]c(C(C)C)n1`, the Potency is reported as “inactive”.
With `CCCCCC/C=C/CCCCCCCC(=O)O` the Potency was “inactive”.
In the case of `Cc1ccc(N)c(S(=O)(=O)O)c1`, the Potency is reported as “inactive”.
With `CC1Cc2ccccc2N1NC(=O)c1ccc(Cl)c(S(N)(=O)=O)c1` (stereo unspecified) the Potency was “inactive”.
With `CC1(C)CC(N=C=O)CC(C)(CN=C=O)C1` (stereo unspecified) the Potency was “inactive”.
With `CC(C)Cc1ccccc1` the Potency was “inactive”.
In the case of `Cc1ccc(C)c(C)c1`, the Potency is reported as “inactive”.
In the case of `CCCCCCC(C)(C)S`, the Potency is reported as “inactive”.
In the case of `Oc1ccc(OCc2ccccc2)cc1`, the Potency is reported as “inactive”.
For `O=S(=O)(O)c1cc(S(=O)(=O)O)c2c(N=Nc3ccccc3)c(O)ccc2c1`, the Potency was “inactive”.
With `O=C1O[C@H](CO)[C@@H](O)[C@H](O)[C@H]1O` the Potency was “inactive”.
For `C[C@@H]1O[C@@H](OC[C@H]2O[C@@H](Oc3c(-c4ccc(O)c(O)c4)oc4cc(O)cc(O)c4c3=O)[C@H](O)[C@@H](O)[C@@H]2O)[C@H](O)[C@H](O)[C@H]1O`, the Potency was “inactive”.
In the case of `O=S(=O)(O)CCS`, the Potency is reported as “inactive”.
In the case of `O=C(Oc1ccccc1)c1ccc(O)cc1`, the Potency is reported as “inactive”.
For `CC1=CC[C@H]2C[C@@H]1C2(C)C`, the Potency was “inactive”.
For `O=[N+]([O-])c1cccc(Cl)c1`, the Potency was “inactive”.
For `O=C(O)c1cc(-c2ccccc2)nc2ccccc12`, the Potency was “inactive”.
For `C=C(C)C(=O)OCCCCCCCCCCCC`, the Potency was “inactive”.
For `CNC[C@H](O)[C@@H](O)[C@H](O)[C@H](O)CO`, the Potency was “inactive”.
With `CCCCCCCCCC(=O)O` the Potency was “inactive”.
In the case of `CCCCC(CC)COC(C)=O` (stereo unspecified), the Potency is reported as “inactive”.
In the case of `O=[N+]([O-])C(CO)(CO)CO`, the Potency is reported as “inactive”.
With `CC1=C(/C=C/C(C)=C/C=C/C(C)=C/CO)C(C)(C)CCC1` the Potency was “inactive”.
With `C=C(C#N)C(=O)OCC` the Potency was “inactive”.
With `CC(C)(CO)COC(=O)C(C)(C)CO` the Potency was “inactive”.
